# The full list was thinned out, with hits kept by preference.
# NOMO-1 viab – STK33 inhibitor candidate reducing NOMO-1 cell viability | NOMO-1 AML viability, CellTiter-Glo luminescence, 72 h | inhibition, % (concentration not given with the values) | 37,000 tested, 7.5% active; in the data active means inhibition above about 80%; inconclusive means no clear call, values can overlap the other calls
# STK33 inh – blocks human STK33 kinase activity; 27,000 tested, 0.44% active; ADP-Glo luminescence, MBP substrate; AID 2322; Q9BYT3; inhibition, % at 12.5 µM; in the data active means inhibition above about 20%; inconclusive means no clear call, values can overlap the other calls
# Target sequence (Q9BYT3 whole entry, looked up): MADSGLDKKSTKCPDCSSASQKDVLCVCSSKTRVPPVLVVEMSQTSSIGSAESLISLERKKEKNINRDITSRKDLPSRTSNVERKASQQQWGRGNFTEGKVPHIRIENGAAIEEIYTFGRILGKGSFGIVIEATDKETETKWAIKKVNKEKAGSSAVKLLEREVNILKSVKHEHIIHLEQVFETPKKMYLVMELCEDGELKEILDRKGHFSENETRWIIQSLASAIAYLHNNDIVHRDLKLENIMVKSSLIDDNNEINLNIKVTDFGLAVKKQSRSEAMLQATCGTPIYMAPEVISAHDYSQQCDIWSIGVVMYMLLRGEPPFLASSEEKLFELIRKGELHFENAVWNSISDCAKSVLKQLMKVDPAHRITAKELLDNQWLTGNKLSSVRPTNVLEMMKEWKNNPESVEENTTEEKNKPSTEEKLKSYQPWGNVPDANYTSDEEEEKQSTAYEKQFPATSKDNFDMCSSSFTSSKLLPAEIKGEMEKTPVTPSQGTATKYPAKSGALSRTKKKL
# PD-1 reverse act – activators reversing PD-1 mediated T-cell inhibition. primary human CD4 T cells, PD-L1 beads, CellTiter-Glo 96 h. 29,000 tested, under 10 active. AID 2316. activation, % (test concentration not listed); call rule not given here;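 further: 0% = median vehicle wells and 100% = positive control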
# * = called active by the depositor; ? = inconclusive; . = not tested or not shown; ! = not active in a repeat.
SMILES,NOMO-1 viab,STK33 inh,PD-1 reverse act
Cc1nonc1OCCNc1ccc(C(F)(F)F)cc1[N+](=O)[O-],4,-2,0
COc1ccc(C(=O)N2c3ccccc3CCc3ccccc32)cc1,104*,.,-2
C[C@@H]1CN([C@@H](C)CO)C(=O)c2cccc(NC(=O)NC3CCCCC3)c2O[C@H]1CN(C)Cc1ccc(C(F)(F)F)cc1,93*,.,-7
C[C@H]1CN([C@@H](C)CO)C(=O)c2cccc(NC(=O)Nc3ccc(C(F)(F)F)cc3)c2O[C@H]1CN(C)Cc1ccc(C(=O)O)cc1,7,.,2
Cc1ccc(S(=O)(=O)Nc2cccc3c2O[C@@H](CN(C)Cc2ccc(-c4ccccc4)cc2)[C@@H](C)CN([C@@H](C)CO)C3=O)cc1,91*,.,-1
CCOC(=O)c1cnc2c(OC)cccc2c1NC1CCCCC1,118*,.,-6
CC(=O)C(C)Sc1ncnc2sc(-c3ccccc3)cc12 (stereo unspecified),12,?,-2
C[C@@H]1CCCCO[C@@H](CN(C)C(=O)c2ccccc2)[C@@H](C)CN([C@H](C)CO)C(=O)c2cc(NC(=O)c3ccccc3)ccc2O1,15,1,-1
Cn1nc(C(C)(C)C)cc1N,-14,.,0
COc1ccc(NC(=O)O[C@@H](c2ccc(OCCO)cc2)[C@H](CCO)OC)cc1,.,1,.
COc1ccc(NC(=O)N(C)C[C@@H]2Oc3ccc(NC(=O)CCCCCC(=O)Nc4ccccc4N)cc3CC(=O)N([C@H](C)CO)C[C@H]2C)cc1,-1,.,4
CN1CCN(CCCN2c3ccccc3Sc3ccc(Cl)cc32)CC1,106*!,-1,.
CC(Oc1ccc(Cl)cc1Cl)C(=O)NC(=S)Nc1sc2c(c1C#N)CCCC2 (stereo unspecified),42,3,.
C[C@H]1CN([C@@H](C)CO)C(=O)c2cc(NS(=O)(=O)c3ccc(Cl)cc3)ccc2O[C@@H]1CN(C)Cc1ccc(-c2ccccc2)cc1,38,.,.
COc1ccc(N(CC(=O)Nc2ccc(I)cc2C)S(C)(=O)=O)cc1Cl,8,0,2
O=c1c(OC2OCC(O)C(O)C2O)c(-c2ccc(O)c(O)c2)oc2cc(O)cc(O)c12 (stereo unspecified),.,2,.
Cc1ccc(S(=O)(=O)N(C)C[C@@H]2Oc3c(NC(=O)Nc4ccc(C(F)(F)F)cc4)cccc3C(=O)N([C@@H](C)CO)C[C@H]2C)cc1,35,.,1
C[C@@H]1CN([C@H](C)CO)C(=O)c2cccc(NC(=O)Nc3ccc(C(F)(F)F)cc3)c2O[C@@H]1CN(C)C(=O)Nc1ccc(C(F)(F)F)cc1,98*,.,1
CS(=O)(=O)N(CC(=O)Nc1ccc(C(F)(F)F)cc1)c1cccc([N+](=O)[O-])c1,121*,-10,-2
Cc1cccc(NC(=O)CC2OCCN(Cc3ccccc3)C2=O)c1 (stereo unspecified),23,3,0
C[C@H]1CN([C@@H](C)CO)C(=O)c2cc(NC(=O)Nc3ccc4c(c3)OCO4)ccc2O[C@@H]1CN(C)Cc1ccc(Cl)c(Cl)c1,23,0,-6
COc1ccc(S(=O)(=O)Nc2ccc3c(c2)C(=O)N([C@H](C)CO)C[C@@H](C)[C@H](CN(C)Cc2ccc(Cl)c(Cl)c2)O3)cc1,50,3,1
O=C(CCN1C(=O)C2C3C=CC(C4CC34)C2C1=O)Nc1ccc(Br)cc1Cl (stereo unspecified),10,2,.
C[C@@H]1CCCCO[C@@H](CN(C)Cc2ccc(C(=O)Nc3ccccc3N)cc2)[C@@H](C)CN([C@H](C)CO)C(=O)c2cc(NS(=O)(=O)c3ccccc3)ccc2O1,140*,.,-1
C[C@@H]1CN([C@@H](C)CO)C(=O)c2cccc(NC(=O)C3CCCCC3)c2O[C@@H]1CN(C)CC1CCCCC1,9,.,.
SMILES,NOMO-1 viab,STK33 inh,PD-1 reverse act
C[C@@H]1CN([C@@H](C)CO)C(=O)c2cccc(NS(=O)(=O)c3ccccc3)c2O[C@@H]1CN(C)Cc1ccc(-c2ccccc2)cc1,98*,.,-7
Cc1c(CNC(=S)Nc2cccc([N+](=O)[O-])c2)cnn1C,0,-3,0
C[C@@H]1CN([C@@H](C)CO)C(=O)Cc2cc(NC(=O)Nc3cccc4ccccc34)ccc2O[C@@H]1CN(C)Cc1ccc2c(c1)OCO2,97*,2,-1
C[C@@H]1CCCCO[C@@H](CN(C)Cc2ccc(C(=O)Nc3ccccc3N)cc2)[C@@H](C)CN([C@H](C)CO)C(=O)c2cc(NC(=O)Nc3ccc(C(F)(F)F)cc3)ccc2O1,?,.,-6
C/C=C/c1ccc(O)cc1C(=O)C(C)O (stereo unspecified),4,-6,-3
C[C@H]1CN([C@@H](C)CO)C(=O)c2cccc(NC(=O)Nc3ccc(C(F)(F)F)cc3)c2O[C@H]1CN(C)C(=O)Nc1ccc(C(F)(F)F)cc1,70,.,1
Cc1cc(Cl)ccc1OCC(O)CN1CCC(CN2C(=O)c3cccc4cccc(c34)C2=O)CC1 (stereo unspecified),119*,-2,.
C[C@H](CO)N1C[C@H](C)[C@H](CN(C)Cc2ccc3c(c2)OCO3)Oc2ccc(NC(=O)CCCCCC(=O)Nc3ccccc3N)cc2C1=O,47,.,0
COc1cc(COc2cc(N)c(Cl)cc2C(=O)CCC2CCN(CCNS(C)(=O)=O)CC2)cc(OC)c1,143*,0,-18
C[C@@H]1CN([C@@H](C)CO)C(=O)Cc2cc(NC(=O)Nc3ccc(C(F)(F)F)cc3)ccc2O[C@@H]1CN(C)S(=O)(=O)c1ccccc1,112*,4,-5
COc1ccc2c(c1)C(C)CC(C)(C)N2C(=O)CSc1nc2ccccc2[nH]1 (stereo unspecified),18,0,-1
C[C@@H]1CN([C@H](C)CO)C(=O)Cc2cc(NC(=O)Nc3ccc(F)cc3)ccc2O[C@@H]1CN(C)CC1CCCCC1,100*,-3,1
CN(CC(=O)Nc1cccc(Cl)c1)S(=O)(=O)c1ccccc1,2,-2,0
COc1cc(CCC(O)CC(O)CCc2ccc(O)c(OC)c2)ccc1O (stereo unspecified),.,-4,.
CCOC(=O)c1ccc(NC(=O)C(C)Sc2nc3ccccc3[nH]2)cc1 (stereo unspecified),21,-2,-1
C[C@@H]1CN([C@H](C)CO)C(=O)c2cc(NC(=O)Cc3ccccc3)ccc2O[C@H]1CN(C)Cc1ccc(-c2ccccc2)cc1,117*,1,-10
CCOc1ccc(-n2c(SCC(=O)Nc3ccc(Cl)cc3)nc3ccccc3c2=O)cc1,54,9,.
COc1ccc(-c2nnc(SCCCN3C(=O)c4cccc5cccc(c45)C3=O)n2C)cc1OC,42,0,-1
O=C1O[C@H](c2ccccc2)[C@H](c2ccccc2)N2[C@H]1[C@@H](C(=O)N1CCCCCCC1)[C@]1(C(=O)Nc3ccc(C#CC4(O)CCCCCC4)cc31)[C@H]2c1ccc(OCCO)cc1,.,18,.
CCC(=O)NC(c1ccco1)c1cc(Cl)c2cccnc2c1O (stereo unspecified),126*,.,0
O=C(CSc1nnc(-c2ccccc2)n1-c1ccccc1)Nc1ccc(C(F)(F)F)cc1,.,1,.
COC(=O)c1ccc(NC(=O)COc2cccc3ccccc23)cc1,6,.,-1
C=C1C(=O)C23CC(O)C4C(C)(C(=O)OC5OC(CO)C(O)C(O)C5O)CCCC4(C)C2=CCC1(O)C3 (stereo unspecified),.,-2,.
C[C@@H]1CN([C@H](C)CO)C(=O)Cc2cc(NC(=O)Nc3ccc4c(c3)OCO4)ccc2O[C@H]1CN(C)Cc1ccc(-c2ccccc2)cc1,98*,4,2
C[C@H]1CN([C@@H](C)CO)C(=O)c2cc(NC(=O)Nc3ccc(C(F)(F)F)cc3)ccc2O[C@@H]1CN(C)C(=O)Nc1ccc(F)cc1,14,.,-3
